# Laboratory results published in the OligoGym collection.
# Target: PAQR6
# Assay: pooled miR-30 sensor sort-seq; sequence = guide strand
# Conditions: shRNA
# Also: reference of the scale not given here.
row,Sequence,sensor-assay potency score (higher = more potent)
1,TAGGCGAAGGCTCCTGTGCGGA,-1.44
2,TGTGAAAGCAGCAATAATGAGT,-0.688
3,TCGTTGGTCATCTGGAAGGAGC,-1.68
4,TAGGTTCCCAGCTGCAGCCAAG,-1.67
5,TGTAATCAAAGCGTCCTGGTGC,0.2
6,TCTATAGGCAAATAGCTGCTGG,-0.274
7,TTGGTCATCTGGAAGGAGCTGA,0.592
8,TTGTCGAACAGGAATGGATAGG,-0.865
9,AAAGAGTGGGAGGTTGTCGAAC,-1.08
10,TGAGGACACAGTCCAAAGCCGA,-1.67
11,TAATGAGTAGGTTCCCAGCTGC,-0.176

# Target: PARN
# Assay: as above
# Conditions: shRNA
row,Sequence,sensor-assay potency score (higher = more potent)
1,TAAGCTTCTGATACCTCTCTTC,0.34
2,ATACATAGGACAGAGCTCCTGC,0.763
3,TAAACTTCTTTTGATCCTCAGG,-0.665
4,TTTCTCTTTCCTACTGTGCTGG,0.101
5,TAGCTTTCTGCATATTTGCTGG,-0.898
6,TAGGCTGCAAGTCTGGTCCTTC,0.109
7,TAGAAGTTAAATGACTTCGTTA,-0.166
8,TTCTTCTTCATCTACTTTGCTG,-0.0536
9,TTGACATCTGGTGAGGATCTAT,-0.282
10,TTCATGACAGCCTACAACCGTG,-0.783
11,TTTAGTATCCAAGAGTCTGGGG,-0.201
12,TTTATTAAAATCAAATCCCTGG,0.307
